The entries come from a sample that favours hits as a whole.
AMA1-RON2 inh – qHTS for Inhibitors of AMA1-RON; Towards Development of Antimalarial Drug Lead: Primary Screen | AlphaScreen AMA1-biotinylated RON2 peptide binding | actives 0.2% (n = 360,000) | Potency, µM (series often up to 58.2 µM), for inactives: top-dose activity change, negative = inhibition, hits mostly inhibitors;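 further: potency means the concentration at half of the fitted maximal effect; 0% = vehicle wells and -100% = peptide control; nearly all actives have a fitted effect of over 45% in size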
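AMA1 (3D7) with his tag at 25 nM final met compounds first, then biotinylated RON2 peptide at 25 nM; detection used donor plus acceptor beads, 10 µg/mL apiece, read by AlphaScreen after 30 min at room temperature.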
Cycloheximide cs – Cycloheximide Counterscreen for Small Molecule Inhibitors of Shiga Toxin; cell reporter, cycloheximide protein synthesis inhibition counterscreen; max response, %; actives 12% (n = 300,000); in the data active means max response mostly above about 13%, no sharp cut-off; inactive means mostly below about 14%; further: read at 38.3 µM for the half of the compounds with a filed dose; 0% is about no effect
SARS PLP yeast – qHTS of Yeast-based Assay for SARS-CoV PLP. S. cerevisiae expressing SARS-CoV PLpro, growth rescue. Potency, µM (series often up to 32.9 µM), inactives show at the highest dose activity, positive = growth rescue, most hits filed as activators. actives 0.19% (n = 330,000); calls by dose curve; further: potency means the concentration at half of the fitted maximal effect; 0% is about no effect; nearly all actives have a fitted effect of over 55% in size
AmpC no deterg – qHTS Inhibitors of AmpC Beta-Lactamase (assay without detergent); P00811; AmpC nitrocefin hydrolysis, absorbance 480 nm, 0.0001% Triton; actives 0.52% (n = 330,000); Potency, µM (doses to about 57.1 µM), for the others: at the highest dose activity change, negative = inhibition, most hits filed as inhibitors;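 further: potency means the concentration at half of the fitted maximal effect; plate controls were no compound for no effect and no enzyme for full effect; nearly all actives have a fitted effect of over 20% in size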
Target sequence (P00811 whole entry, looked up): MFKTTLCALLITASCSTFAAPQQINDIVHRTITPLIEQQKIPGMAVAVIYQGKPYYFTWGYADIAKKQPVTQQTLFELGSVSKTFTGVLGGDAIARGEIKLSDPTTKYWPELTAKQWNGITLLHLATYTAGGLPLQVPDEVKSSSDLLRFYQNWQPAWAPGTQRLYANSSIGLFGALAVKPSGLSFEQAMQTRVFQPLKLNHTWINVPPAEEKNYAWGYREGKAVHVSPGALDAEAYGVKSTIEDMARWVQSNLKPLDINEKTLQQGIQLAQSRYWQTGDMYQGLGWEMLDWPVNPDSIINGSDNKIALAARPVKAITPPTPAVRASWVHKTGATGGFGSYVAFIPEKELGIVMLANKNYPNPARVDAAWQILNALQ
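AmpC (5.3 nM in the dispensed reagent) in 20 mM phosphate pH 7.0 with 0.01% (detergent screen) or 0.0001% Triton X-100 was preincubated with compounds for 15 min at room temperature. Nitrocefin was then added from an 800 uM solution, and hydrolysis was followed at 480 nm.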
Shiga toxin inh – A qHTS for Small Molecule Inhibitors of Shiga Toxin; Vero cells, Shiga toxin protein synthesis inhibition reporter; actives 9.2% (n = 290,000); inhibition, % at 38.7 µM; in the data active means inhibition mostly above about 28%, no sharp cut-off; inactive means mostly below about 43%; further: 0% is about no effect
AmpC inh detg – qHTS Inhibitors of AmpC Beta-Lactamase (assay with detergent); P00811; AmpC hydrolysis of nitrocefin, absorbance 480 nm, 0.01% Triton; Potency, µM (doses to about 114 µM), for inactives: at the top dose activity change, negative = inhibition, actives largely listed as inhibitors; actives 0.041% (n = 370,000);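 further: potency means the concentration at half of the fitted maximal effect; 0% = no-compound wells and -100% = no-enzyme wells; nearly all actives have a fitted effect of over 25% in size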
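AmpC (5.3 nM in the dispensed reagent) in 20 mM phosphate pH 7.0 with 0.01% (detergent screen) or 0.0001% Triton X-100 was preincubated with compounds for 15 min at room temperature. Nitrocefin was then added from an 800 uM solution, and hydrolysis was followed at 480 nm.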
Numbers without * were called inactive; u = inconclusive; x = not tested or not shown; [ ] = dose if it differs, or a comment. Unless noted, the call rests on the fitted dose curve; in most records, active means well fitted curve in the direction sought with a large enough effect; inconclusive means small, poorly fitted or top-dose-only effect, or another doubt; inactive means no such curve, though single readings can be large; an effect the other way counts as inactive or inconclusive.

SMILES | AMA1-RON2 inh | Cycloheximide cs | SARS PLP yeast | AmpC no deterg | Shiga toxin inh | AmpC inh detg
O=C(NCc1ccccc1)c1ccc(Br)o1 | 5% | 6 | -6% | -17% | -14 | -9%
Cc1c(C(=O)O/N=C(\N)c2ccccn2)cccc1[N+](=O)[O-] | 40% | 22* | -3% | -10% | 28 | -2%
COc1ccc(NC(=O)c2ccco2)cc1NC(=O)c1cc(Br)ccc1Cl | x | x | x | x | x | -6%
CCCS(=O)(=O)N1CCc2ccc(NC(=O)c3ccccc3Cl)cc2C1 | 1% | 10 | -1% | -24% | x | u
Cc1nn(-c2ccccc2)c(Cl)c1/C=N/NC(=O)c1cccnc1 | -16%[2.32 µM] | 33* | -19% | -15% | 27 | -14%
CCOC(=O)Cc1ccc2sc(-c3ccccc3)nc2c1 | 50% | 58* | -21% | 11% | 31* | -3%
Cc1cccc(OC(C)C(=O)N(Cc2cccs2)C2CCS(=O)(=O)C2)c1C (stereo not given) | 19% | 8 | -5% | 60% | -15 | 3%
Nc1nc(-c2ccccc2)c(N=Nc2ccccc2Cl)s1 | 14µM* | -2 | 6% | -34% | -15 | u
CCc1nc2ccc(C(=O)Nc3ccc(OC)c(OC)c3)cn2c1N(C)Cc1ccc(N(C)C)cc1 | 32µM* | x | x | x | x | x
Cc1ccc(Nc2nc(N)nc(CCl)n2)cc1 | 16% | 75* | 0% | -27% | 96* | 5%
CN(Cc1ccc(F)cc1)C(=O)c1cccc(S(=O)(=O)N2CCN(c3ccc(F)cc3)CC2)c1 | u | x | -3% | 43% | x | -20%
O=C1CS/C(=N\N=C\c2ccco2)N1c1ccccc1 | 2% | 15* | -1% | -48% | 45 | 2%
O=S(=O)(Oc1ccc(Cl)cc1)c1cccc2cccnc12 | 9% | 16* | -4% | -28% | 35 | 2%
Nc1ccc(Nc2nc(-c3ccncc3)cs2)cc1 | -11% | 34* | -19% | -11% | 62 | 1%
O=C(Nc1ccccc1)O[C@@H]1C[C@H]2CCCC(=O)N3CC[C@@H](C1)[C@@H]23 | -9% | x | x | x | x | x
COc1ccc(CNC(=O)COc2cc(=O)n(C)c3ccccc23)cc1 | -19% | -9 | -5% | -15% | 17 | -12%
COC(/C(=N/O)c1ccc(Cl)cc1)c1ccccc1 (stereo not given) | -19% | 33* | -9% | -34% | 50* | 1%
Cc1noc(NS(=O)(=O)c2ccc(NS(=O)(=O)c3ccc(C(C)(C)C)cc3)cc2)c1C | -14% | x | x | x | x | x
Cc1cc(C(=O)N/N=C/c2cc(Br)ccc2OC(=O)c2ccc(Br)cc2)n[nH]1 | x | 1 | -26% | -21% | 13 | -8%
CN(C)/C=N/c1c(C#N)cnn1-c1nc2ccccc2s1 | -3% | 44* | 6% | -30% | 87* | -7%
C/C(=N/OC(=O)C1CC1)c1cc(-c2ccc(Cl)cc2)no1 | 9% | 18* | 0% | -6% | 29 | -5%
Cc1ccccc1OCC(=O)N/N=C/c1c(C)nn(-c2ccccc2)c1Cl | -1% | -3 | 3% | -18% | -2 | -9%
COc1ccc(-c2nsc(SCC(=O)NCc3ccc4c(c3)OCO4)n2)cc1 | 0% | -3 | 11% | -45% | -12 | u
COc1ccc(OCc2cccc(C(=O)NN)c2)cc1 | 35% | 124* | -6% | -58% | 140* | -6%
COc1ccccc1NC(=O)Nc1nc(CC(=O)Nc2ccc(F)cc2)cs1 | 16% | x | 0% | -22% | x | -12%
SMILES | AMA1-RON2 inh | Cycloheximide cs | SARS PLP yeast | AmpC no deterg | Shiga toxin inh | AmpC inh detg
Cc1ccc(CNc2nc3nc(C)c(Cl)c(C)n3n2)cc1 | x | x | x | x | x | 15%
CSc1ccccc1OCc1cc(C(=O)N2CCN(C3CCCC3)C(=O)C2)no1 | -4% | 54* | -2% | 170% | 41* | -4%
CCOc1ncccc1C(=O)OCC(=O)c1ccc(C)c(C)c1 | -3% | 43* | 0% | 22% | 70* | u
CC(=O)c1cccc(NC(=S)NC(=O)c2ccccc2Br)c1 | 15% | 3 | 5% | -41% | 5 | -12%
O=C(Nc1nnc(COc2ccc(F)cc2)s1)c1ccco1 | 0% | 5 | 0% | -31% | 12 | 1%
C=CCn1c(SCC(=O)Nc2ccc(C(=O)OC(C)C)cc2)nnc1-c1cccs1 | -3% | 7 | -1% | -10% | 19 | 6%
Cc1ccc(SCC(=O)NCCc2ccccc2)cc1 | 19% | 14* | -7% | -3% | 18 | -4%
Cc1cc(=O)c(C(=O)O)nn1-c1ccccc1Cl | -14% | -3 | 5% | -16% | -4 | -10%
Cc1ccc(C(=O)Nc2nc3ccc(S(C)(=O)=O)cc3s2)s1 | 7% | 70* | 1% | -11% | 72 | -7%
Cc1ccc2nc(-c3ccc(NC(=O)c4ccco4)cc3)[nH]c2c1 | u | 39* | -5% | -32% | 75* | -2%
CC(=O)c1ccc(Nc2nc(-c3cccnc3)cs2)cc1 | 0% | 22* | 7% | -5% | 20 | 2%
Nc1nonc1C(=O)NCCNCc1ccc(Cl)c(Cl)c1 | x | x | x | x | x | 2%
CC(C)CC(NC(=O)C1CCC(C)CC1)C(=O)Nc1ccccn1 (stereo not given) | 5% | 27* | -5% | -5% | 131* | -14%
Cc1c(C)c2ccc(OCC(=O)Nc3ccccn3)c(C)c2oc1=O | 2% | 22* | -19% | -29% | 35* | -10%
Cc1cc(C(=O)N/N=C/c2cccnc2)c(C)o1 | 52% | 16* | -2% | -11% | 8 | -3%
CN(C)/C=N/C1=C(C#N)C(c2cccs2)c2ccc3ccccc3c2O1 (stereo not given) | -7% | 47* | -2% | -54% | 66* | 6%
Cc1cc2[nH]c(=O)c(=O)[nH]c2cc1S(=O)(=O)N1CCN(c2cccc(C(F)(F)F)c2)CC1 | 5% | -1 | -4% | 3.2µM* | -6 | -9%
CC1(C)Cc2c(cnn2-c2cccc(F)c2)C(NC(=O)CN2CCCC2=O)C1 (stereo not given) | -8% | 11* | -2% | 25% | 11* | 2%

Assay outcomes as filed in PubChem BioAssay.
